# p47phox inh = p47phox/p22phox peptide binding inhibitors, primary screen, biochemical, uHTS, NADPH oxidase regulatory subunit. Neutrophil cytosol factor 1 (Homo sapiens), P14598. fluorescence polarization, 2 h. inhibition, % at 24.7 µM. hit rate 0.53% among 220,000. AID 1274, 2008;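 active = inhibition above about 30%, limit read from the data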;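 also: 0% = p47phox with labelled peptide and 100% = labelled peptide alone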
# Target sequence (P14598 whole entry, looked up): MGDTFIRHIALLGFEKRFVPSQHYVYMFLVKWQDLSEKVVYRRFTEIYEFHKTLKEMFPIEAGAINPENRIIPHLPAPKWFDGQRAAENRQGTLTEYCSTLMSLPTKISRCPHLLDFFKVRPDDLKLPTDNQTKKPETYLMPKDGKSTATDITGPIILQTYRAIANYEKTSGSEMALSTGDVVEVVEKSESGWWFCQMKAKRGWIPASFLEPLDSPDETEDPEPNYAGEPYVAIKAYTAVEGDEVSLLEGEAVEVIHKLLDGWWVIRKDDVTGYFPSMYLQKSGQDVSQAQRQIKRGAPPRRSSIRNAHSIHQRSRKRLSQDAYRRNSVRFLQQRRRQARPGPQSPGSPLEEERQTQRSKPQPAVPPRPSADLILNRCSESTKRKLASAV
# NR1D1 modulator = modulators of Rev-erb alpha DNA binding, primary screen, biochemical, FITC-DNA, fluorescence polarization, uHTS; AID 1259318, 2017; activity, % at 10 µM; Rev-erbα–FITC-DNA binding, 90 min; Nuclear receptor subfamily 1 group D member 1 (Homo sapiens), P20393; hit rate 0.79% among 370,000;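 active = activity above about 14%, limit read from the data; passing the limit was not always enough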;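 also: 0% = DMSO wells with 35 nM protein and 100% = DMSO wells with 750 nM protein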
# ZTA DNA inh = counter-screen for EBNA-1 inhibitors: inhibitors of Epstein-Barr virus ZTA. ZTA-DNA binding, fluorescence polarization. inhibition, % at 11 µM. hit rate 0.15% among 320,000; in the data active = inhibition above about 33%
# Target sequence (P03206 whole entry, looked up): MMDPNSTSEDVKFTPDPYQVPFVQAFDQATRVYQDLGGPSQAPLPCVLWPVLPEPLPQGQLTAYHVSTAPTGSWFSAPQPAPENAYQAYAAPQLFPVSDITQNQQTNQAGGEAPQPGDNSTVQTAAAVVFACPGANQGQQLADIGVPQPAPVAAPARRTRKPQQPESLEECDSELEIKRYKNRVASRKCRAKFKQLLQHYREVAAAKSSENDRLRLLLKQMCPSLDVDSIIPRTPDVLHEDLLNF
# EBNA-1 inhibitor = EBNA-1 DNA-binding inhibitors, primary screen, biochemical, fluorescence polarization; inhibition, % at 14.8 µM; hit rate 0.34% among 300,000; in the data active = inhibition above about 28%
# aDG glyco act = activators of alpha-DG glycosylation, primary screen, uHTS, Pro5-aDG cells, AlphaScreen | alpha-DG glycosylation AlphaScreen (IIH6); 0% Pro5, 100% B10-LARGE cell signal | activation, % at 10 µM | hit rate 0.22% among 360,000;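 active = activation of at least 8% versus controls, or a plate z-score of at least 8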;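 also: Pro5 are CHO cells carrying HIG-tagged alpha-DG that lacks glycosylation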
# PG9 binder = binders of HIV-1 gp120 antibody PG9, primary screen, biochemical, TR-FRET; TR-FRET gp120-PG9 antibody binding; HIV-1 gp120 / PG9 antibody interaction; AID 624416, 2012; hit rate 0.43% among 360,000; inhibition, % at 6.7 µM; in the data active = inhibition above about 8.5%
# EBNA-1 confirm = EBNA-1 DNA-binding inhibitors, retest, confirmation, biochemical, fluorescence polarization, triplicate; shares compounds with EBNA-1 inhibitor; Recombinant EBNA-1 DBD, Cy5-DNA fluorescence polarization; inhibition, % at 14.8 µM; hit rate 35% among 830; AID 2292, 2010;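 active = mean inhibition across replicates above a set limit taken from the earlier primary screen, cut at about 28% in these data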;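 also: plate controls were EBNA-1 protein with DMSO for no effect and wells lacking EBNA-1 for full effect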
# ZTA DNA inh trip = EBV Zta DNA binding inhibitors, counter-screen for EBNA-1 inhibitor project, biochemical, fluorescence polarization, triplicate | shares compounds with EBNA-1 inhibitor | Zta-ZRE DNA binding, Cy5 fluorescence polarization | inhibition, % at 11.1 µM | 830 tested, under 10 active | AID 2328, 2010;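 active = mean inhibition over triplicates above a set limit taken from the primary EBNA-1 screen, cut at about 37% in these data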;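 also: purified full length Zta protein with Cy5 labeled ZRE DNA probe; 0% = Zta with DMSO and 100% = wells lacking Zta protein; inhibitors lower polarization by freeing the labeled DNA probe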
# Numbers without * were called inactive; · = not tested or not shown; + = active, no number. An excerpt weighted towards active compounds, which were near 1.9% of everything screened.
SMILES,p47phox inh,NR1D1 modulator,ZTA DNA inh,EBNA-1 inhibitor,aDG glyco act,PG9 binder,EBNA-1 confirm,ZTA DNA inh trip
CC(=O)NC1CCCCN(Cc2cccc(F)c2)C1=O (stereo not given),·,-4,·,·,·,·,·,·
CC(COc1ccc(F)cc1)CN1CCC(C(O)(c2ccccc2)c2ccccc2)CC1 (stereo not given),·,-10,·,·,·,·,·,·
CC(C)CNC(=O)OCc1cn(Cc2cc(F)ccc2F)nn1,·,1,·,·,·,·,·,·
CS(=O)(=O)N(CC(=O)N/N=C/c1ccc(OCC(=O)N2CCOCC2)cc1)c1ccccc1Cl,5,-2,-17,36*,0,0,-1,-5
Cc1ccccc1C(=O)N=c1ccn(-c2nc3ccccc3nc2NS(=O)(=O)c2ccccc2)cc1,·,-4,7,-7,-1,-1,·,·
CNS(=O)(=O)c1cccc(C(=O)OCC(=O)Nc2ccc(-c3nc4ccc(C)cc4s3)cc2)c1,-52,·,23,103*,0,·,81*,26
Cc1cccc(N2CCN(S(=O)(=O)c3ccc4c(c3)n(C)c(=O)c(=O)n4C)CC2C)c1 (stereo not given),-3,-8,6,35*,0,0,0,14
N#Cc1nc(-c2ccc(Cl)cc2)oc1NCc1cccc2c1OCO2,2,3,10,28*,0,0,30*,5
Nc1c(C(=O)NCc2ccc3c(c2)OCO3)nnn1Cc1cccc(F)c1,-17,-14,-3,76*,0,-2,29*,8
CCc1noc(C)c1C(=O)Nc1cc(S(=O)(=O)N2CCOCC2)ccc1OCC(F)(F)F,·,3,4,79*,0,2,-8,-15
O=C(NC(=S)NCc1nc2ccccc2[nH]1)c1ccc(F)cc1,-4,-1,20,33*,0,1,-13,-12
COc1ccc(-c2ccc(C#N)c(SCC(=O)NCCc3ccccc3)n2)cc1OC,23,·,-1,28*,2,·,-5,0
Cc1cc2nc(-c3cccc(NC(=O)c4ccc(Br)o4)c3)oc2cc1C,-19,3,2,51*,0,0,15,-2
CCn1c(SCC(=O)Nc2ccc(C(C)=O)cc2)nc2c([nH]c3ccccc32)c1=O,·,0,-5,39*,0,0,-6,3
COc1ccc(N(C(=O)c2ccco2)C(C(=O)NC2CCCC2)c2cccs2)c(OC)c1 (stereo not given),·,-1,17,55*,0,-2,8,13
Cc1cccc(C(=O)Oc2ccccc2/C=N/Nc2ccc([N+](=O)[O-])cc2)c1,-27,6,4,34*,0,-2,41*,0
O=C(c1ccncc1)N(Cc1ccco1)Cc1cc2ccccc2[nH]c1=O,-20,4,4,-2,0,-2,·,·
CSc1ccc(Cl)c(C(=O)Nc2ccc(Cl)cn2)c1,1,7,3,-4,0,-1,·,·
CCOC(=O)Cc1nc(N2CCCN(C(C)=O)CC2)c2c(C)c(C(=O)OCC)sc2n1,·,7,·,·,·,·,·,·
CCCC/C=C1/[C@H](c2ccc(Cl)cc2)N(Cc2ccc3c(c2)OCO3)C2=N[C@H](c3ccccc3)CC(=O)N21,·,-2,·,·,·,·,·,·
CCCCCNC(=O)C1CCC(Cn2c(=S)[nH]c3ccccc3c2=O)CC1 (stereo not given),-7,7,-3,44*,0,0,21,3
CCOC(=O)c1oc2ccccc2c1NC(=O)c1ccc(S(=O)(=O)N(C)C)cc1,10,-2,-7,47*,0,-2,52*,6
N#Cc1c2c(c(Nc3ccc(O)cc3)n3c1nc1ccccc13)CCC2,2,-4,-3,39*,0,-3,15,0
Cc1cccc(C)c1NC(=O)C1CCN(c2ncccn2)CC1,·,-1,·,·,·,·,·,·
O=C(Cn1nnc(-c2ccc(CN3CCOCC3)cc2)n1)Nc1nc(-c2ccccc2)cs1,-30,0,-2,48*,0,0,5,7
SMILES,p47phox inh,NR1D1 modulator,ZTA DNA inh,EBNA-1 inhibitor,aDG glyco act,PG9 binder,EBNA-1 confirm,ZTA DNA inh trip
C=CCN=c1scc(-c2ccc(F)cc2)n1/N=C/c1ccccn1,3,1,5,0,3,0,·,·
c1ccc(-c2nnc(-c3ccccc3)nn2)cc1,-10,-8,-3,5,0,-2,·,·
CC(C)(C)OC(=O)N[C@@H](Cc1ccccc1)c1nnc(S(=O)(=O)Cc2ccccc2)o1,2,-6,5,4,·,-1,·,·
COc1cc(NC(=O)c2ccccc2)c(OC)cc1NC(=O)Cc1ccc(Br)cc1,·,1,8,36*,0,0,50*,1
CN(C)c1ccc(/C=N/NC(=O)c2cc(-c3ccc4c(c3)OCO4)n[nH]2)cc1,-12,-1,-6,-11,0,0,·,·
Cc1ccc2nc(-c3ccc(NC(=O)CSc4nnc(-c5cc(C)[nH]n5)n4N)cc3)sc2c1,·,-3,·,·,·,·,·,·
CCOP(=O)(c1ccccc1)C(O)c1ccc(F)cc1 (stereo not given),-1,-1,1,103*,0,-1,9,11
Cc1ccc(NC(=O)C2CC(=O)N/C(=N/N=C/c3ccco3)S2)cc1C (stereo not given),5,1,-12,30*,0,·,4,-10
COc1cccc(-c2nc(-c3ccc(NC(=O)Cc4ccccc4OC)cc3)no2)c1,-30,·,·,·,0,·,·,·
CC[C@H](CCCCCC#N)CCC(=O)N(c1ccccc1)c1ccccc1,·,0,·,·,·,·,·,·
COc1cc(NC(=O)c2ccc(Br)cc2)c(OC)cc1NC(=O)c1ccccc1,·,-5,-18,57*,0,-3,64*,5
CC1(C)S[C@@H]2[C@H](NC(=O)[C@H](NC(=O)N3CCNC3=O)c3ccccc3)C(=O)N2C1C(=O)O (stereo not given in full),·,-8,·,·,·,·,·,·
Cc1ccccc1C(=O)Nc1nc2c(C)csc2c(=O)s1,-11,8,4,55*,0,5,5,2
COC(=O)[C@]12C[C@H](CC(=O)NCCc3ccccc3OC)C(=O)N(Cc3ccco3)C1=C[C@H](C(C)(C)C)O[C@@H]2C,·,-2,·,·,·,·,·,·
O=C1CCC[C@H]2C[C@H](NCc3cccc(I)c3)CC[C@]23CCCN13,·,-7,·,·,·,·,·,·
O=C1N(Cc2ccccc2)c2ccccc2C12CCCc1sc(CCc3ccccc3)nc12 (stereo not given),·,10,·,·,·,·,·,·
CC(C)(C)OC(=O)C1[C@H](O)C=CC[C@H]1S(=O)c1ccccc1 (stereo not given in full),·,7,·,·,·,·,·,·

# Source: PubChem (several laboratories)
